Assay results reported in the supplement of paper PMC11006884.
Targets with a hit are over-represented here; the source holds about 6,500 in all. About 2% of all pairs of compound and target were hits. A number with no mark means an inactive call.

compound: COC(=O)C#Cc1ccccc1 [methyl 3-phenylpropiolate]; assay: log2 ratio of iodoacetamide-alkyne labeling of the cysteine site, DMSO over compound (competition); higher = stronger covalent engagement of the cysteine by the compound, active = 1 or more; conditions: 500 µM; treatment time 1 h; system: HEK293T cell lysate
Outline: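 HEK293T lysate at 2 mg/mL was treated with vehicle or electrophile (500 µM) for 1 h at ambient temperature, then labelled with iodoacetamide alkyne (1 h), clicked to sCIP-TMT reagents, pooled, digested with trypsin overnight at 37 °C, enriched on streptavidin and eluted with acid. Peptides were analysed by Orbitrap Eclipse LC-MS/MS with FAIMS and quantified in FragPipe, using duplicate channels and three replicates, with cysteines quantified in only one replicate excluded. The log2 competition ratio for each cysteine is the mean control-channel reporter intensity divided by the mean compound-channel reporter intensity.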

Sequence of UniProt Q8TD19 (Q8TD19 whole entry, looked up): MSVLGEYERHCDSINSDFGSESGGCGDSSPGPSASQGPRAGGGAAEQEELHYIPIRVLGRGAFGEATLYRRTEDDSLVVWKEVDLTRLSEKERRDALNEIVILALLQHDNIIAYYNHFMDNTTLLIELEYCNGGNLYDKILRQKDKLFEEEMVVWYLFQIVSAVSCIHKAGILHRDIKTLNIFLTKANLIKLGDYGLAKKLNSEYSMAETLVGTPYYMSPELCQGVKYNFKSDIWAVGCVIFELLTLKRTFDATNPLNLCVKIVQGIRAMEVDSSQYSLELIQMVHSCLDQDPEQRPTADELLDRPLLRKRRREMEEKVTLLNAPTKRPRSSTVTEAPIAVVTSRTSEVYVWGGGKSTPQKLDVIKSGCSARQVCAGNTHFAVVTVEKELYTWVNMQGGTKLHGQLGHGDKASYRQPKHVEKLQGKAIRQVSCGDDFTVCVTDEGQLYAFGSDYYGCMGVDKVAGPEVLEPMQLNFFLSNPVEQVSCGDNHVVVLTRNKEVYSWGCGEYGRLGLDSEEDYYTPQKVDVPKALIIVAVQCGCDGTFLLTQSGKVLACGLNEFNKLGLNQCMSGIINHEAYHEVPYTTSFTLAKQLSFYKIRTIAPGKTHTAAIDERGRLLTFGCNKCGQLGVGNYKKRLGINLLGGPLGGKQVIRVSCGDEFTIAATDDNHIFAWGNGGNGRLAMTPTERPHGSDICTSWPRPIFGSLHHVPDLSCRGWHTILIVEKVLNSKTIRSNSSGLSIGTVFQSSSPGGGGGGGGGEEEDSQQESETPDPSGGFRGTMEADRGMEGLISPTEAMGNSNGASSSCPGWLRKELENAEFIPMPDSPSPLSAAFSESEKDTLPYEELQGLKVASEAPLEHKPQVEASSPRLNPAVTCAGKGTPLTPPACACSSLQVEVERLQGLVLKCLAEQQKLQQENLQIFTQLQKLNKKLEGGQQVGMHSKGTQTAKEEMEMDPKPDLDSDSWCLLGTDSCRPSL
Sequence of UniProt Q8WXI9 (Q8WXI9 whole entry, looked up): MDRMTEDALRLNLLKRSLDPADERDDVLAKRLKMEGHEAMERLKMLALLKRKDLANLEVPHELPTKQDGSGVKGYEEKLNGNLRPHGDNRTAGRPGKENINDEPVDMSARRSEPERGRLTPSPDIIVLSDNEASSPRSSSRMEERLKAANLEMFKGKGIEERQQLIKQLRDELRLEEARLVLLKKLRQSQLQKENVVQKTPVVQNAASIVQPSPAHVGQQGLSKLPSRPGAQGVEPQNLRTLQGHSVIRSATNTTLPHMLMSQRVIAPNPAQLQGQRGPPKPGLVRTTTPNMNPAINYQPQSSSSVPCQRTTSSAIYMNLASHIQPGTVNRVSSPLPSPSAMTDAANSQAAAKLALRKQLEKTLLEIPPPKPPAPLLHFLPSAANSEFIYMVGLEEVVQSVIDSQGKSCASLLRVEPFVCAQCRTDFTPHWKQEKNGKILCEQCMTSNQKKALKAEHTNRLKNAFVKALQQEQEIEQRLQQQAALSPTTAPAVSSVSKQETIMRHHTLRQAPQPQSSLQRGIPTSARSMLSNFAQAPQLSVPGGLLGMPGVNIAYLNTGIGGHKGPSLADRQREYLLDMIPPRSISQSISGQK
Sequence of UniProt Q6IBW4 (Q6IBW4 whole entry, looked up): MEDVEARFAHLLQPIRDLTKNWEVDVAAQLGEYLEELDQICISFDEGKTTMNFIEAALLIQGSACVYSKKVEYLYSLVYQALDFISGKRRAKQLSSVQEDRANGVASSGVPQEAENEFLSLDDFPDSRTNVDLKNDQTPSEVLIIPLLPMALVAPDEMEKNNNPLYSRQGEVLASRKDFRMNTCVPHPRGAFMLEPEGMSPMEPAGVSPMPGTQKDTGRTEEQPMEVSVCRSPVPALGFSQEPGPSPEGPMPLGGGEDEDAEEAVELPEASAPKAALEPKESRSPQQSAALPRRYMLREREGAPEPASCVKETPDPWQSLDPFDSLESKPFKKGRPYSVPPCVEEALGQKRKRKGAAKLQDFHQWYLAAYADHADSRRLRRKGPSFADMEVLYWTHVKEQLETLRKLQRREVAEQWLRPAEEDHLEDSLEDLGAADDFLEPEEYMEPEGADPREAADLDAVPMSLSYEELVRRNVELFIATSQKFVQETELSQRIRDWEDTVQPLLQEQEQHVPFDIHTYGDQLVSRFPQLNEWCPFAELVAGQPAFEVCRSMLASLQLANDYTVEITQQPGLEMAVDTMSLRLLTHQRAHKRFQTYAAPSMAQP
Sequence of UniProt Q6UB35 (Q6UB35 whole entry, looked up): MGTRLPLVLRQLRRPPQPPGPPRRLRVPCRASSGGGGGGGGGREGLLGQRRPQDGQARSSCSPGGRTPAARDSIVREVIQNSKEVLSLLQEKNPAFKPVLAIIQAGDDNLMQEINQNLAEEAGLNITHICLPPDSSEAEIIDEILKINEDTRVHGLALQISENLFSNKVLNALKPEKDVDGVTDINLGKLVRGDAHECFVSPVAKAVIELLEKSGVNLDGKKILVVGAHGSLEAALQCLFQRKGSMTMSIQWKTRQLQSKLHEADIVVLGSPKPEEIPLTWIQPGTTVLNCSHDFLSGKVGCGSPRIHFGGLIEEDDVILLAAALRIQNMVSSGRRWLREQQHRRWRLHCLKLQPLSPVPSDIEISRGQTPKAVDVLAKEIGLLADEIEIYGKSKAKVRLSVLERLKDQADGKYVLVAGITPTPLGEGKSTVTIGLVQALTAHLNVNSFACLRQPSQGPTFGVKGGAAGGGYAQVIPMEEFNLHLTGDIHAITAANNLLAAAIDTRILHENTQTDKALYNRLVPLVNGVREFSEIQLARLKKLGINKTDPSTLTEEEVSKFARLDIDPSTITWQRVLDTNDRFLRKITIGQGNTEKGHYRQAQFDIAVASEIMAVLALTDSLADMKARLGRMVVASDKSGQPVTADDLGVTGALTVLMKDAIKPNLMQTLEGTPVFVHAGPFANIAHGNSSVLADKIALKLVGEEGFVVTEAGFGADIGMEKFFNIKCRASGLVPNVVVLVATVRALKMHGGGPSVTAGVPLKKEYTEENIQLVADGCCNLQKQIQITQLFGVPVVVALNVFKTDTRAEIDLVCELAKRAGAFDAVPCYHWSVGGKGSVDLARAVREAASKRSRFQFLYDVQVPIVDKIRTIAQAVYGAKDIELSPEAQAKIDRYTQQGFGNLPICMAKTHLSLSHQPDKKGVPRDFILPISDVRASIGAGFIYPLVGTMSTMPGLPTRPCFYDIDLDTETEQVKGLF
Sequence of UniProt Q8IYS2 (Q8IYS2 whole entry): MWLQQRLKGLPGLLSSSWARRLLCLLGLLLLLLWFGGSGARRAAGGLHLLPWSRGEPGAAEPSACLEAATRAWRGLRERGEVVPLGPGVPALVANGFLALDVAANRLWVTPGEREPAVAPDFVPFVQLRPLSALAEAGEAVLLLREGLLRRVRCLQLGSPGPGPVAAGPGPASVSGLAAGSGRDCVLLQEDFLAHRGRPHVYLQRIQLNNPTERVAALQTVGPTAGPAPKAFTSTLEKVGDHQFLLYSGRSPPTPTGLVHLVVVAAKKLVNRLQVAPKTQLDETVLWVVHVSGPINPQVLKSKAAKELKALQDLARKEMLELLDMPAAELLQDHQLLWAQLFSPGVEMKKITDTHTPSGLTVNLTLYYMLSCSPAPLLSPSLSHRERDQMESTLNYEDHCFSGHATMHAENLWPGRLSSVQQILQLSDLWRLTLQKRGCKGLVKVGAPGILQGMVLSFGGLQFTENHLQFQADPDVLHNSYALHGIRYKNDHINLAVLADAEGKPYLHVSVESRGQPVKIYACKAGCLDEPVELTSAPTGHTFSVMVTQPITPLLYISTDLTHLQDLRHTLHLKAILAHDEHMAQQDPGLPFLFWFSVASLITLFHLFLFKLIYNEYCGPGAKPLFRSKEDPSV
Sequence of UniProt Q7Z7L1 (Q7Z7L1 whole entry, looked up): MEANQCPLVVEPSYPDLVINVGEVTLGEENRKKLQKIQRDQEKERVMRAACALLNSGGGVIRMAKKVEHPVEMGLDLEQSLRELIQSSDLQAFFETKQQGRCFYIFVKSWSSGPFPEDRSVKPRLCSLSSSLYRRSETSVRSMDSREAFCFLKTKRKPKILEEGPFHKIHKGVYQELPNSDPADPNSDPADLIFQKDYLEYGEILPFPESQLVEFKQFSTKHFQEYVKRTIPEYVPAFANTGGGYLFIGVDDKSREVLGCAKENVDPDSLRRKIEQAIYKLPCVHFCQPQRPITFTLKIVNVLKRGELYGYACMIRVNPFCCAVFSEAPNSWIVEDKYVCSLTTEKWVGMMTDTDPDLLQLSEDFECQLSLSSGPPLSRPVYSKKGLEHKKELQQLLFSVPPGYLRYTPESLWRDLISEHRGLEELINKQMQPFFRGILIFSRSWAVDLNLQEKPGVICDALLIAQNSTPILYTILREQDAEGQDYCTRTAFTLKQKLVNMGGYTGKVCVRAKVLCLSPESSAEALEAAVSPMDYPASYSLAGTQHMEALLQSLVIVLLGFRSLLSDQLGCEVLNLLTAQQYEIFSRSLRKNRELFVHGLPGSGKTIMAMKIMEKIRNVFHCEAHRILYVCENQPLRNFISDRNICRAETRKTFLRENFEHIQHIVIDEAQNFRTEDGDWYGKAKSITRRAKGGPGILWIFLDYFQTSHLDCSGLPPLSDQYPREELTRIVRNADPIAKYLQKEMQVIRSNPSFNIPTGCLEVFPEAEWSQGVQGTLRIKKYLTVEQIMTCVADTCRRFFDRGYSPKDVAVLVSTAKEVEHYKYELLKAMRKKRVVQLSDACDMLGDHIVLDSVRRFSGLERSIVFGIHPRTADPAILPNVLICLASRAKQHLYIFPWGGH
Sequence of UniProt Q86W42 (Q86W42 whole entry, looked up): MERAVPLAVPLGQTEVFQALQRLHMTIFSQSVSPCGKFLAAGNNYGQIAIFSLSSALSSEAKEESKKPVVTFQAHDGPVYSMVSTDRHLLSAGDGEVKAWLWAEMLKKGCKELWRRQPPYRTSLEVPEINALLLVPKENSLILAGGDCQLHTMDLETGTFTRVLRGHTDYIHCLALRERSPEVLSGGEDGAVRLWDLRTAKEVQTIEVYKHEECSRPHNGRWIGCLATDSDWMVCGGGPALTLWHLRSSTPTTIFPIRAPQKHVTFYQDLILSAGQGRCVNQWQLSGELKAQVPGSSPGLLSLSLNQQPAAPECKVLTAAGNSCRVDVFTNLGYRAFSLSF

Target | log2 ratio of iodoacetamide-alkyne labeling
HIST2H3A C111 (UniProt Q71DI3) | 0.0441
UniProt Q96GD4_C234 | 0.62
UniProt Q6PJG6_C720 | 0.324
SLFN11 C6 (UniProt Q7Z7L1) | 0.329
SMC5 C726 (UniProt Q8IY18) | 0.249
DHX37 C1026 (UniProt Q8IY37) | 0.317
GATAD2B C423 (UniProt Q8WXI9) | 0.12
MTHFD1L C291 (UniProt Q6UB35) | 0.126
NCAPH2 C342 (UniProt Q6IBW4) | 1.07 (active)
DHX38 C20 (UniProt Q92620) | 1.36 (active)
IRF2BP2 C40 (UniProt Q7Z5L9) | 0.276
FLAD1 C499 (UniProt Q8NFF5) | 1.06 (active)
NEK9 C11 (UniProt Q8TD19) | 1.21 (active)
THOC6 C314 (UniProt Q86W42) | 0.0566
UniProt Q969V6_C326 | 1.42 (active)
VPS13B C2907 (UniProt Q7Z7G8) | 0.889
PRPF8 C435 (UniProt Q6P2Q9) | 1.24 (active)
UniProt Q99590_C478 | 0.396
UniProt Q86Y56_C409 | 0.492
GBF1 C1766 (UniProt Q92538) | 0.302
SMARCC1 C164 (UniProt Q92922) | 0.146
KIAA2013 C185 (UniProt Q8IYS2) | 0.14
PDLIM5 C449 (UniProt Q96HC4) | 0.0755
